From PubChem BioAssay
An excerpt weighted towards active compounds, which were near 6.5% of everything screened.
VACV mCherry inh: qHTS for Stage-Specific Inhibitors of Vaccinia Orthopoxvirus: mCherry Reporter Primary qHTS | hit rate 0.63% among 310,000 | Potency, µM (series often up to 36.5 µM), usual class: inhibitors | Vaccinia virus mCherry reporter infection, fluorescence; calls by dose curve; tested in A549 cells; note: nearly all actives have a fitted effect of over 35% in size
FMDV antiviral: High Throughput Screening for Foot and Mouth Disease Virus Antivirals. Potency, µM (titrated, usually from 57.9 µM), actives largely listed as inhibitors. hit rate 1.2% among 410,000. FMDV antiviral cell-based qHTS; calls by dose curve; tested in HEK293T cells; note: read-out not given here; nearly all actives have a fitted effect of over 45% in size
Marburg entry inh: qHTS for inhibitors of binding or entry into cells for Marburg Virus. Marburg virus pseudotyped entry inhibition, cell reporter. Potency, µM (series often up to 37.8 µM), actives largely listed as inhibitors. hit rate 1.8% among 300,000. AID 540276, 2011; calls by dose curve; tested in HEK293 cells
Lassa entry inh: qHTS for Inhibitors of binding or entry into cells for Lassa Virus. Lassa virus pseudotype entry inhibition, cell reporter. Potency, µM (series often up to 37.9 µM), actives largely listed as inhibitors. hit rate 1.2% among 300,000. AID 540256, 2011; calls by dose curve; tested in HEK293 cells; note: nearly all actives have a fitted effect of over 50% in size
VACV Venus inh: qHTS for Stage-Specific Inhibitors of Vaccinia Orthopoxvirus: Venus Reporter Primary qHTS | hit rate 0.46% among 330,000 | AID 720580, 2013 | Vaccinia virus Venus reporter expression, fluorescence | Potency, µM (doses to about 36.5 µM), usual class: inhibitors; calls by dose curve; tested in A549 cells; note: nearly all actives have a fitted effect of over 30% in size
HCMV inh: qHTS Assay for inhibitors of the human cytomegalovirus (HCMV); activity change, negative = inhibition, % at 57.5 µM; hit rate 4.5% among 410,000; HFF cells, HCMV-luciferase reporter, 72 h; stronger effect = lower value; in the data active = activity change below about -60%; inconclusive = no clear call, values can overlap the other calls; inactive = above about -39%
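Screen run at 2 compound doses on HFFs infected with reporter HCMV, MOI 1 PFU/cell. Luciferase activity from cell lysates at 72 h post infection gave inhibition relative to buffer-only and Salinomycin wells.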
Of the large screens only hits and unclear results are named; the others gave an inactive call.

Cc1ccc(S(=O)(=O)N2CCN(c3nc(-c4cccs4)nc4c3ncn4COC(=O)C(C)(C)C)CC2)cc1	none (no result: FMDV antiviral, Marburg entry inh, Lassa entry inh, HCMV inh)
NC(=O)c1nsc(C(=O)N(CCc2ccccc2)C(C(=O)NC2CCCC2)c2ccco2)c1N (stereo not given)	HCMV inh -60.1 (no result: FMDV antiviral)
CCCn1cc(SCC(=O)Nc2ccc3c(c2)OCO3)c2ccccc21	VACV mCherry inh inconclusive, HCMV inh -65 (no result: Marburg entry inh, Lassa entry inh)
NC(=O)c1ccccc1N/C=C/C(=O)c1ccc(Cl)cc1Cl	Marburg entry inh 5.62µM, Lassa entry inh inconclusive
C[C@@H]1CN([C@H](C)CO)C(=O)c2cc(Br)cnc2O[C@H]1CN(C)Cc1ccccc1F	none (no result: VACV mCherry inh, FMDV antiviral, Marburg entry inh, Lassa entry inh, VACV Venus inh)
Cc1c(C)n(Cc2ccccc2)c2ccc(C(=O)O)cc12	none
CCC(=O)N(CC)C1=C(O)c2ccccc2C(=O)C1=O	HCMV inh -105.3
CC1CCc2c(sc3ncnc(SCC(=O)N(C)C4CCS(=O)(=O)C4)c23)C1 (stereo not given)	HCMV inh active (no result: VACV mCherry inh, Marburg entry inh, Lassa entry inh, VACV Venus inh)
O=C(O)c1ccc2nc(-c3cc4cc(Cl)ccc4oc3=O)[nH]c2c1	none (no result: Marburg entry inh)
Cc1noc(C)c1C(=O)OCC(=O)Nc1cccc(S(=O)(=O)N(C)C)c1	none
CC1CCc2nc(NC(=O)CSc3nc4ccccc4o3)sc2C1 (stereo not given)	FMDV antiviral inconclusive, Lassa entry inh inconclusive, VACV Venus inh inconclusive, HCMV inh -85
COc1cc(/C=C(/C#N)c2nc(-c3cc4ccccc4oc3=O)cs2)cc([N+](=O)[O-])c1O	HCMV inh -87 (no result: VACV mCherry inh, FMDV antiviral, Marburg entry inh, Lassa entry inh, VACV Venus inh)
Cc1ccc(N(CC(=O)NCc2ccc(F)cc2)C(=O)CCC(=O)Nc2ccccn2)cc1C	Marburg entry inh inconclusive, Lassa entry inh 1.4µM
Cc1cc(C)c(NC(=O)CCn2c(=O)c3cccn3c3ccccc32)c(C)c1	Lassa entry inh inconclusive (no result: Marburg entry inh)
CCN1CCN(c2cc(C)c3cc(NC(=O)/C=C/c4cccc(OC)c4OC)ccc3n2)CC1	VACV mCherry inh inconclusive, Marburg entry inh 7.1µM, Lassa entry inh inconclusive, VACV Venus inh inconclusive, HCMV inh -100
CC(=O)c1c(C)[nH]c(C(=O)Nc2nc(C)cs2)c1C	Marburg entry inh 1.78µM, Lassa entry inh 2.24µM
O=[N+]([O-])c1cccnc1Sc1ccc(Cl)cc1	Marburg entry inh inconclusive
Cc1ccc(C(=O)NCc2ccco2)cc1	none (no result: VACV mCherry inh, Marburg entry inh, Lassa entry inh, VACV Venus inh)
CCC[N+](C)(C)c1ccc(/C=C/c2ccncc2)cc1	none (no result: FMDV antiviral, Marburg entry inh, Lassa entry inh, HCMV inh)
Cc1ccc(CN2CC(C(=O)Nc3ccc(S(=O)(=O)N4CCCCC4)cc3)CC2=O)cc1 (stereo not given)	VACV mCherry inh inconclusive, Lassa entry inh inconclusive, HCMV inh -68
CC(=O)c1ccc(N2CCN(S(=O)(=O)c3c(C)nc4sc(C)cn4c3=O)CC2)cc1	none (no result: Marburg entry inh)
CC(=O)SC1CC2=CC(=O)CC[C@]2(C)C2CC[C@@]3(C)[C@@H](CC[C@@]34CCC(=O)O4)C12 (stereo not given in full)	none (no result: VACV mCherry inh, FMDV antiviral, Lassa entry inh, VACV Venus inh, HCMV inh)
CN(N=O)c1ccc2c(c1)Cc1ccccc1-2	none (no result: FMDV antiviral, Marburg entry inh, Lassa entry inh, HCMV inh)
O=C(c1ccc2c(c1)OCO2)N1C[C@H]2[C@@H](c3ccccc31)[C@H](CO)N2C(=O)CC1CC1	none (no result: VACV mCherry inh, FMDV antiviral, Marburg entry inh, Lassa entry inh, VACV Venus inh)
O=C(NC1=C(Nc2ccc(Cl)cc2)C(=O)c2ccccc2C1=O)c1ccccc1	VACV mCherry inh 28µM, Marburg entry inh inconclusive, Lassa entry inh inconclusive, VACV Venus inh inconclusive, HCMV inh -65
CC(=O)n1cc(C(C[N+](=O)[O-])SCCN)c2ccccc21 (stereo not given)	FMDV antiviral inconclusive, Marburg entry inh 20.6µM, Lassa entry inh inconclusive (no result: VACV mCherry inh, VACV Venus inh, HCMV inh)
COCCN(C(=O)CCc1ccccc1OC)c1nnc(-c2cccnc2)s1	FMDV antiviral inconclusive, HCMV inh -61 (no result: VACV mCherry inh, Marburg entry inh, Lassa entry inh, VACV Venus inh)
Cn1nc(C(F)(F)F)c2cc(C(=O)Nc3ccc(F)c(Cl)c3)sc21	FMDV antiviral inconclusive, Marburg entry inh inconclusive, Lassa entry inh inconclusive, HCMV inh -75.3
CCOC(=O)/C(=C\c1ccc(N2CCC(c3ccccc3)=N2)cc1)C(C)=O	Marburg entry inh 2.8µM, Lassa entry inh 7.9µM
Cc1ccc(CNC(=O)CN2CCC(C(N)=O)CC2)cc1	none (no result: VACV mCherry inh, VACV Venus inh)
Cc1ccc(NC(=O)Cn2c(=O)cc(-c3ccccc3)c3c(C)nn(C)c32)c(Cl)c1	VACV mCherry inh inconclusive, FMDV antiviral inconclusive, VACV Venus inh inconclusive (no result: Marburg entry inh)
O=C(c1ccc([N+](=O)[O-])s1)N1CCCc2ccccc21	VACV mCherry inh 10µM, Marburg entry inh inconclusive, Lassa entry inh inconclusive, VACV Venus inh inconclusive, HCMV inh inconclusive
O=C1NC(c2cccc3ccccc23)Nc2ccccc21 (stereo not given)	VACV mCherry inh inconclusive, Marburg entry inh inconclusive, Lassa entry inh inconclusive, VACV Venus inh inconclusive, HCMV inh -69.0
CC(C)(C)OC(=O)NCC(=O)Oc1cc2oc(=O)cc(-c3ccccc3)c2cc1Cl	HCMV inh -76.2
CC(C)(C)NC(=O)C(c1c[nH]c2ccccc12)N(C(=O)Cn1nnc(-c2ccc(Cl)cc2)n1)c1ccccc1F (stereo not given)	Marburg entry inh inconclusive, Lassa entry inh inconclusive, VACV Venus inh inconclusive, HCMV inh inconclusive
CN(C(=O)COC(=O)c1cccc(S(=O)(=O)N(C)c2ccccc2)c1)C1CCCCC1	FMDV antiviral inconclusive (no result: VACV mCherry inh, Marburg entry inh, Lassa entry inh, VACV Venus inh)
Cn1c(-c2ccc([N+](=O)[O-])cc2)nc2ccccc21	Marburg entry inh inconclusive
CN(C)C(=O)O/N=C(\N)COc1ccc(C(C)(C)C)cc1	HCMV inh -100 (no result: VACV mCherry inh, Marburg entry inh, Lassa entry inh, VACV Venus inh)
Cc1ccc(CSCC(=O)Nc2ccccc2C(=O)O)cc1	HCMV inh -79 (no result: VACV mCherry inh, Marburg entry inh, Lassa entry inh, VACV Venus inh)
COC(=O)[C@]12C[C@H](CC(=O)NCc3cccc(C(F)(F)F)c3)C(=O)N(Cc3ccccc3)C1=C[C@H](C1CCCC1)O[C@@H]2C	none (no result: VACV mCherry inh, FMDV antiviral, Marburg entry inh, Lassa entry inh, VACV Venus inh)
